# Measurements published in PubChem BioAssay (NCATS).
# Records with an inconclusive call do not appear. Entries that show only a call come without a potency. The source made the active and inactive calls. Calls come from the whole dose curve; as a rule, active = well fitted curve in the direction sought with a large enough effect; inconclusive = small, poorly fitted or top-dose-only effect, or another doubt; inactive = no such curve, though single readings can be large; an effect the other way counts as inactive or inconclusive.
# Legend:
# [1] = biological target: Aldehyde dehydrogenase, mitochondrial (Homo sapiens) (UniProt P05091); assay: qHTS for Inhibitors of the Aldehyde Dehydrogenase Family (ALDH2) Primary screen (AID 2061308); note: nearly all actives have a fitted effect of over 55% in size
# [2] = biological target: Retinaldehyde dehydrogenase 3 (Homo sapiens) (UniProt P47895); assay: qHTS for Inhibitors of the Aldehyde Dehydrogenase Family (ALDH1A3) Primary screen (AID 2061315)
Compound,Potency [1],Potency [2]
O=c1c2ccccc2nc2sc(Nc3ccc4c(c3)CCC4)nn12,inactive,inactive
COc1ccccc1C1=Nn2c(COc3ccccc3)nnc2SC1,inactive,inactive
Cc1nc(CNc2ncnc3ccc(-c4sc(C)nc4C)cc23)cs1,inactive,inactive
O=C(Nc1nc(-c2ccccc2)cs1)c1cccc(NS(=O)(=O)c2nccs2)c1,inactive,inactive
Cc1nc(NC2CCCCC2)c2nc(-c3ccccc3)n(CC3CCN(C)CC3)c2n1,inactive,inactive
Cc1csc(CNc2ncnc3ccc(-c4ccc5c(c4)OCO5)cc23)c1,inactive,inactive
COc1ccc(OC)c(C2=Nn3c(nnc3-c3ccccc3OC)SC2)c1,inactive,inactive
Cc1ccc(=O)n(CC(=O)NCCc2ccccc2)n1,inactive,inactive
Cc1cc(C)nc(NC(=S)N2CCN(c3ccc(Cl)c(Cl)c3)CC2)c1,inactive,inactive
O=C1Nc2ccccc2/C1=C\c1ccc(O)cc1,inactive,inactive
CCCCNc1ncc2c(-c3ccc(S(=O)(=O)N4CCOCC4)cc3)nn(C3CCC(O)CC3)c2n1 (stereo not drawn),inactive,inactive
FC(F)(F)c1cc(-c2ccc(CNc3nc(C4CCCC4)nc4ccccc34)cc2)ccn1,inactive,inactive
COc1ccc(-c2nnc3n2N=C(c2cc(OC)ccc2OC)CS3)cc1,inactive,inactive
COc1ccc2c(c1)CN(C(=O)CCN1CCC(Cc3ccccc3)CC1)CCS2,inactive,inactive
CN(Cc1ccco1)c1ncnc2ccc(-c3cccc(Cl)c3)cc12,inactive,inactive
N#Cc1ccc(Nc2ncc(-c3cccc4ccccc34)o2)cc1,inactive,inactive
CC(C)(C)C1CCC(C(=O)Nc2ccc(S(=O)(=O)Nc3nccs3)cc2)CC1 (stereo not drawn),inactive,inactive
CC1=C(C(=O)NCc2ccccc2)C(c2ccccc2Br)N=C(Nc2nc3ccccc3o2)N1 (stereo not drawn),inactive,inactive
CC(C)(C)OC(=O)Cc1nnc(-c2nc3ccccc3[nH]2)o1,inactive,inactive
COc1cccc(-c2nnc3n2N=C(c2ccc(OC)cc2OC)CS3)c1,inactive,inactive
CC(C)CC(OC(=O)CNC(=O)c1ccccc1)C(=O)Nc1cc(C(F)(F)F)ccc1Cl (stereo not drawn),inactive,inactive
CCCn1c(-c2ccc(F)cc2)nc2c(NCCCN3CCOCC3)nc(C)nc21,inactive,inactive
O=C1CCCC2=C1C1(CCCC1)N=C(Nc1nc3ccccc3o1)N2,inactive,inactive

Compound,Potency [1],Potency [2]
O=C1CCc2cc(S(=O)(=O)Nc3ccccc3F)ccc2N1,inactive,inactive
O=C(O)c1ccc2c(c1)C(=O)N([C@H](Cc1c[nH]c3ccccc13)C(=O)O)C2=O,inactive,inactive
O=C(Cn1nc(-c2ccc(C(F)(F)F)cc2)ccc1=O)NCCc1ccccc1,inactive,inactive
COc1ccc(NS(=O)(=O)c2ccccc2C(=O)O)cc1,inactive,inactive
Cc1ccc(NC(=O)c2ccc(-c3nc4ccccc4[nH]3)cc2)cc1Br,inactive,inactive
Cc1cc(C)nc(NC(=S)N2CCN(c3nccc4occc34)CC2)c1,inactive,inactive
COc1ccc(C2Nc3ccccc3C(=O)N2Cc2cccc(Cl)c2)cc1COc1ccc(NC(C)=O)cc1 (stereo not drawn),inactive,inactive
O=C(Nc1cccc(C(=O)O)c1)Nc1nnc(-c2ccncc2)s1,inactive,inactive
COc1ccc(-n2cnc3c(c2=N)C(c2cccc(OC)c2)c2c(ccc4ccccc24)O3)cc1 (stereo not drawn),inactive,inactive
CCC(Nc1ncnc2ccc(-c3c(C)noc3C)cc12)c1ccccc1 (stereo not drawn),inactive,inactive
NNC(=O)C(C(=O)OCc1ccccc1)c1ccccc1 (stereo not drawn),inactive,inactive
CC(=O)N1c2ccc(S(=O)(=O)Nc3ccc(C)c(C)c3)cc2CC1C (stereo not drawn),inactive,inactive
COc1cccc(NS(=O)(=O)c2ccc(NCc3cccc(OC)c3O)cc2)c1,inactive,inactive
COC(=O)C1=CC[C@H](c2ccc(C)cc2)N(S(=O)(=O)c2ccc(C)cc2)[C@@H]1c1ccc(C(C)(C)C)cc1,inactive,inactive
Cc1ccccc1C(=O)N1CCc2cc(-c3nc(NC(=O)CC4CCCCC4)sc3C)ccc21,inactive,inactive
O=C(Nc1ccc(Cl)c(Cl)c1)Nc1nnc(-c2ccc(F)cc2)s1,inactive,inactive
N#CN1CCC(NC(=O)c2ccc(C(F)(F)F)cc2)CC1,inactive,inactive
c1csc(CNc2ncnc3ccc(-c4ccc5c(c4)OCCO5)cc23)c1,inactive,inactive
CCOC(=O)c1csc(NC(=O)c2ccncc2NS(=O)(=O)c2ccc(C)cc2)n1,inactive,inactive
Cc1noc(C)c1-c1ccc(Nc2nc(-c3ccncc3)nc3ccccc23)cc1F,inactive,inactive
O=C(CSc1ccccc1)Nc1nnc(COc2ccc(Cl)cc2)s1,inactive,inactive
O=[S+]([O-])(Nc1ccc(-c2ccccc2)cc1)c1ccc(NCc2ccc(Cl)cc2O)cc1,inactive,inactive
O=C(Nc1ccc(F)c(F)c1)Nc1nnc(-c2ccncc2)s1,inactive,inactive

Compound,Potency [1],Potency [2]
Cc1cc2c(s1)c1cnn(Cc3c(F)ccc(F)c3F)c(=O)c1n2C,inactive,inactive
COc1cc(O)c(C(CC(=O)N2CCC[C@@H](C)C2)c2ccc3c(c2)OCO3)c(OC)c1 (stereo partly drawn),inactive,inactive
O=C(NC(c1ccco1)c1cc(Cl)c2cccnc2c1O)c1ccccc1 (stereo not drawn),inactive,inactive
N#Cc1ccc(CSc2nc3ncc(Br)cc3[nH]2)cc1,inactive,inactive
Cc1cc2c(s1)c1cnn(Cc3cccc4cccnc34)c(=O)c1n2C,inactive,inactive
C[C@@H]1CN(S(=O)(=O)c2ccc3c(c2)OCCO3)CCN1S(=O)(=O)c1c(F)cccc1F,inactive,inactive
Fc1cc(Nc2nc(-c3ccncc3)nc3ccccc23)ccc1OCC(F)(F)F,inactive,inactive
COc1cccc(CNc2ccc(S(=O)(=O)Nc3nccs3)cc2)c1,inactive,inactive
COC(=O)c1ccc(OC(C)=O)c2ncccc12,inactive,inactive
C=C1C(=O)O[C@@H]2/C=C(\C)CC/C=C(/C=O)[C@H](OC)[C@@H](OC(=O)C(C)C)[C@@H]12,inactive,inactive
COc1cc2ncnc(N(C)Cc3cccs3)c2cc1-c1ccc2c(c1)OCO2,inactive,inactive
Cc1cc2c(s1)c1cnn(Cc3cc(C(F)(F)F)ccc3F)c(=O)c1n2C,inactive,inactive
O=C1CCCC2=C1C1(CCSC1)N=C(Nc1nc3ccccc3o1)N2 (stereo not drawn),inactive,inactive
NS(=O)(=O)c1ccc(Nc2nc(-c3ccccc3)cs2)cc1,inactive,inactive
Cc1ccc(CC(=O)Nc2nc(-c3ccc4c(c3)CCN4C(=O)c3ccccc3C)c(C)s2)cc1C,inactive,inactive
Cn1ccc2cc(-c3ccc4ncnc(NCc5ccc6c(c5)OCO6)c4c3)ccc21,inactive,inactive
O=C1CCc2cc(S(=O)(=O)Nc3ccc(-c4ccccc4)cc3)ccc2N1,inactive,inactive
CC(=O)NC1CCN(c2nc(-c3ccc(Br)cc3)cs2)CC1,inactive,inactive
CCOc1ccc(C(=O)Nc2ccc(-c3nn[nH]n3)cc2)cc1[N+](=O)[O-],inactive,inactive
CCC(CC)C(=O)OC12C(OC(=O)C(C)C)C(C)C3(O)C(C=C(CO)CC4(O)C(=O)C(C)=CC43)C1C2(C)C (stereo not drawn),inactive,inactive
N#Cc1c(-c2ccco2)no[n+]1[O-],inactive,inactive
CC(=O)Nc1sc2c(c1-c1ccc(-c3nn[nH]n3)cc1)CCNC2,inactive,inactive
O=C1c2ccccc2C(=O)N1Cc1ccccn1,inactive,inactive

Compound,Potency [1],Potency [2]
CNc1oc(-c2cccs2)nc1C#N,inactive,inactive
COc1ccc(CCc2nc3c(C)c(-c4c(C)noc4C)c(C)cc3n2CCN2CCOCC2)cc1,inactive,inactive
CN(CC(F)(F)F)c1nc(NCc2ccc(-c3cccnc3)cc2)c2ccccc2n1,inactive,inactive
O=C(NNC(=O)c1cc2ccccc2[nH]1)OCc1ccccc1,inactive,inactive
O=C(O)c1ccc(-c2cccc(-c3nn4c(=O)cc(N5CCNCC5)nc4s3)c2)cc1,inactive,inactive
Cc1cc(N[S+](=O)([O-])c2ccc(NC(=O)Cc3ccc(C(F)(F)F)c(F)c3)cc2)no1,inactive,inactive
COc1ccc(NS(=O)(=O)c2ccc3c(c2)CCC(=O)N3)cc1,inactive,inactive
COc1cccc(NC(=S)N2CCN(c3cccc(C(F)(F)F)n3)CC2)n1,inactive,inactive
O=C1CN(S(=O)(=O)c2ccc3c(c2)OCCO3)CCN1S(=O)(=O)c1c(F)cccc1F,inactive,inactive
O=C(Nc1ccc(Br)c(Br)c1)Nc1cccc(-c2ccncc2)n1,inactive,inactive
CC(=O)c1ccccc1-c1ncc(C)c(NCC2CCN(c3cccnc3)CC2)n1,inactive,inactive
Cc1ccc(C)c(SC2=CS(=O)(=O)c3ccccc32)c1,inactive,inactive
Cc1cc(C)nc(NC(=S)N2CCN(c3nccc4ccccc34)CC2)c1,inactive,inactive
Cc1ccc(-c2ccc(=O)n(CCNC(C)c3ccco3)n2)cc1 (stereo not drawn),inactive,inactive
Cc1cc2c(s1)c1cnn(Cc3cccc(Br)c3)c(=O)c1n2C,inactive,inactive
CC1=C(C(=O)Nc2ccc(Cl)cc2)C(c2ccccc2Br)N=C(Nc2nc3ccccc3o2)N1 (stereo not drawn),inactive,inactive
Cc1noc(C)c1-c1ccc2ncnc(NCc3ccccc3F)c2c1,inactive,inactive
Cc1cc2c(s1)c1cnn(Cc3ccc(F)cc3Cl)c(=O)c1n2C,inactive,inactive
CCCn1c(C)nc2c(NCC3CCCN3CC)nc(C)nc21 (stereo not drawn),inactive,inactive
O=C(OCC#CCSc1nnc(-c2ccc3ccccc3c2)o1)c1cc2ccccc2s1,inactive,inactive
